# Screening results (PubChem BioAssay)
# HT1080-NT tox – kills 2HG-producing HT-1080-NT fibrosarcoma cells; HT-1080-NT fibrosarcoma viability, CellTiter-Glo ATP luminescence, 48 h; AID 686970; 360,000 tested, 1.6% active; Potency, µM (titrated, usually from 46.1 µM), for inactives: at the highest dose activity, negative = less viability, usual class: cytotoxic;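 note: NT is the 2HG producing partner of a matched IDH1 knockdown line; potency is the fitted concentration of half-maximal effect; 0% = DMSO-treated cells and -100% = media-only wells without cells; nearly all actives have a fitted effect of over 55% in size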
#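 Luminescent CellTiter-Glo readout after 48 hours of compound exposure at 37 degrees C defined viability of HT-1080-NT cells. Activity was normalized to DMSO wells and cell-free media wells; concentration-response curves were fitted and assigned curve classes.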
# uPA generation – inhibitors of cell surface uPA generation | cell surface uPA generation assay, qHTS | Potency, µM (top dose mostly 38.3 µM), inactives show top-dose activity change, negative = inhibition, actives largely listed as inhibitors | 330,000 tested, 0.31% active; active = well fitted inhibition curve with a large enough effect; inconclusive = small, poorly fitted or top-dose-only effect; inactive = no such curve, though single readings can be large or run the other way; tested in mouse RAW 264.7 cells; note: potency is the fitted concentration of half-maximal effect; nearly all actives have a fitted effect of over 55% in size
# TDP1 cell noCPT – qHTS for Inhibitors of human tyrosyl-DNA phosphodiesterase 1 (TDP1): qHTS in cells in absence of CPT; Potency, µM (highest dose often 46.2 µM), without a hit: at the highest dose activity change, negative = growth inhibition, usual class: inhibitors; 420,000 tested, 15% active; DT40 Tdp1-/- hTDP1 cells, no CPT, ATP luminescence, 48 h; note: potency is the fitted concentration of half-maximal effect; nearly all actives have a fitted effect of over 55% in size
#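 Chicken DT40 Tdp1-/- cells complemented with human TDP1, screened without camptothecin (DMSO vehicle only), 400 cells/well. Compounds pin-transferred, cells incubated at 37 °C for at least 48 hr. Growth read as ATP-dependent luminescence (CellTiter-Glo, 30 min at RT).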
# HT1080 IDH1KD tx – kills HT-1080 cells with IDH1 knockdown; AID 686971; 360,000 tested, 2% active; HT-1080 IDH1 knockdown viability, ATP luminescence, 48 h; Potency, µM (highest dose often 46.1 µM), inactives show at the highest dose activity, negative = toxicity, hits mostly cytotoxic;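 note: potency is the fitted concentration of half-maximal effect; 0% = DMSO wells and -100% = cell-free medium wells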
#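 Cytotoxicity counter-line: IDH1KD HT-1080, 48 h, CellTiter-Glo. Curves classed by r2, magnitude and activity.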
# IL1B secr inh – inhibitors of inflammasome signaling (IL-1 beta secretion); THP-1 LPS/ATP IL-1B secretion, AlphaLISA, 16 h; stronger effect = lower value; activity change, % at 57.5 µM; 360,000 tested, 4.7% active; in the data active = activity change below about -50%; inconclusive = mostly about -30% to -49%
#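 THP-1 cells pretreated 1 hr with compounds (up to 57.5 uM final), then stimulated with LPS (250 ng/mL final) plus ATP (1.25 mM final); secreted IL-1B measured by AlphaLISA after 16 hr, decreased signal indicating inhibition.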
# DT40 TDP1 CPT – DT40-hTDP1 cell growth loss with CPT; chicken DT40 Tdp1-/-;hTDP1 cells + 20 nM CPT, ATP luminescence, 48 h; Potency, µM (doses to about 46.2 µM), for inactives: at the highest dose activity change, negative = growth inhibition, hits mostly inhibitors; 420,000 tested, 12% active; AID 686979; note: potency is the fitted concentration of half-maximal effect; nearly all actives have a fitted effect of over 55% in size
#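 Chicken DT40 Tdp1-/- cells stably complemented with human TDP1 were seeded at 400 cells/well in medium containing 20 nM camptothecin, exposed to pin-transferred compounds, and grown at 37 °C for at least 48 hr. Viability was read as ATP luminescence.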
# An asterisk follows results filed as active; ? = inconclusive; . = not tested or not shown; [ ] = dose if it differs, or a comment. A selection: hits, their analogues and other compounds. The true share with any hit is near 19%. Unless noted, calls come from the whole dose curve; as a rule, active = well fitted curve in the direction sought with a large enough effect; inconclusive = small, poorly fitted or top-dose-only effect, or another doubt; inactive = no such curve, though single readings can be large; an effect the other way counts as inactive or inconclusive. Unless noted, % is set by controls: 0 for no effect and ±100 for the full control effect.
SMILES,HT1080-NT tox,uPA generation,TDP1 cell noCPT,HT1080 IDH1KD tx,IL1B secr inh,DT40 TDP1 CPT
COc1ncc(-c2ccc(N3C(c4ccsc4)=Cc4ccccc4C3CC(C)=O)cc2)cn1 (stereo not drawn),-5%,.,?,-8%,-6,?
CC1=C(C(=O)Nc2nc3ccccc3s2)C(c2ccco2)C(C#N)=C(SCC(=O)NC2CCCCC2)N1 (stereo not drawn),-19%,7%,21µM*,-20%,?,13µM*
Cc1cc(=O)c2cc(Br)ccc2[nH]1,-4%,-8%,6.5µM*,-27%,8,6.5µM*
CCN(C(=O)CSc1nccc(=O)[nH]1)c1cccc2ccccc12,-4%,10%,-3%,-2%,8,-11%
O=c1cc(-c2ccsc2)oc2cc(-c3ccc4c(c3)OCO4)ccc12,9%,0%,?,14%,1,18µM*
CC(=O)c1cccc(NC(=S)NCc2ccccc2)c1,9%,-1%,-15%,4%,3,-3%
CCOc1ccc(S(=O)(=O)Nc2cc(Cl)ccc2O)cc1,?,-4%,?,23µM*,19,?
CC(C)c1ccc(/C=C/C(=O)N2CCCCCC2)cc1,11%,-14%,-4%,7%,0,-27%
COc1ccc(Nc2cc(C(=O)NCCCN3CCOCC3)c3ccccc3n2)cc1OC,-2%,0%,?,-3%,-21,29µM*
COc1ccc(-c2ccc3c(=O)cc(-c4ccsc4)oc3c2)cn1,-11%,6%,?,6%,-4,18µM*
O=C(O)c1cc([N+](=O)[O-])ccc1N1CCC(Cc2ccccc2)CC1,12%,-2%,2%,10%,23,?
Cc1ccc(C(=O)Nc2cccc(O)c2)cc1S(=O)(=O)N1CCCCCC1,-21%,-16%,1.2µM*,-20%,-57*,29µM*
O=C(NCc1ccccc1)c1cccc(COc2cc(Cl)ccc2Cl)c1,-8%,-2%,?,-21%,-9,-10%
O=[N+]([O-])c1ccc2c(c1)C(=Nc1ccccc1)c1ccccc1-2,7%,-6%,-2%,15%,-11,2%
CC1CCCN(C(=O)c2ccc(NS(=O)(=O)c3cccc([N+](=O)[O-])c3)cc2)C1 (stereo not drawn),-6%,2%,?,0%,16,-27%
Cc1ccc(Cn2c(=N)c(C(=O)NC3CCCCC3)cc3c(=O)n4ccccc4nc32)cc1,11%,9%,6.5µM*,18%,6,5.8µM*
COC(=O)c1ccc2c(c1)N(Cc1ccccc1)C(=O)c1ccccc1S2(=O)=O,.,.,?,.,.,16µM*
Cc1cc(-c2ccnc(-n3ncc(C(=O)N4CCCCC4c4cccnc4)c3C3CC3)n2)c(C)s1 (stereo not drawn),.,.,-3%,.,.,8%[9.04 µM]
COc1ccc(CC(N)c2csc(Nc3nccc(C(F)(F)F)n3)n2)cc1 (stereo not drawn),?,.,?,?,-56*,?
Cc1ccccc1C(=O)Nc1cccc(NC(=O)c2ccc(-c3ccc(Br)cc3)o2)c1,-19%,2%,8.2µM*,-15%,21,23µM*
Cc1ccccc1CN1CCN(c2ccc(S(=O)(=O)N3CCCC3)cn2)CC1,5%,-3%,?,5%,-1,?
CCOC(=O)c1c(C)c(C)n(Cc2ccc(OC)c(OC)c2)c1C,-16%,4%,18µM*,-24%,-3,21µM*
COc1ccc(-c2cnc3c(NC(C)=O)cc(-c4ccccc4CN(C)C)cn23)cc1OC,?,.,?,?,-22,?
CNC(=O)c1ccc(CSc2nc3cccnc3n2Cc2cccc(F)c2)cc1,.,.,18µM*,.,.,3.7µM*
COc1ccc(S(=O)(=O)N2CCN(C/C=C/c3ccccc3)CC2)cc1F,-8%,0%,?,-3%,-65*,2%
SMILES,HT1080-NT tox,uPA generation,TDP1 cell noCPT,HT1080 IDH1KD tx,IL1B secr inh,DT40 TDP1 CPT
COc1ccc(-c2ccc(-c3cc(=O)oc4cc(OC)c(OC)c(OC)c34)cc2)cc1,4%,12%,-26%,13%,40,-1%
CCC(=O)Nc1nc2ccccc2n1Cc1ccccc1,?,.,16µM*,?,25,15µM*
CCNC(=S)N/N=C/c1cc(Br)cc(Br)c1OC,4.5µM*,.,6.5µM*,4µM*,0,5.2µM*
O=C1c2ccccc2C(c2nnnn2-c2ccc3c(c2)OCCO3)N1C1CC1 (stereo not drawn),2%,.,-17%,7%,2,-11%
O=C(Nc1ccc(N2CCN(C(=O)c3ccccc3)CC2)c(Cl)c1)c1ccc(Br)o1,7.1µM*,.,21µM*,?,-101*,23µM*
COc1cc(/C=C(/C#N)C(=O)Nc2ccc(Cl)cc2)ccc1Oc1nc(Cl)ncc1F,16%,-1%,-27%,-1%,-21,9.2µM*
CN(C)S(=O)(=O)N1CCC(Oc2ccc(C(=O)NCc3cnn(C)c3)cc2)CC1,4%,.,21µM*,8%,38,-21%
Cc1cccc(C)c1NC(=O)COC(=O)c1ccccc1Nc1ccccc1,13%,-1%,9.2µM*,9%,16,?
COc1ccc(-c2cc(C(=O)NCc3cccc(C(F)(F)F)c3)[nH]n2)c(C)c1,-22%,.,?,-3%,-9,26µM*
Cc1cccc(CNC(=O)c2cc3cc(S(=O)(=O)N4CCCCC4)ccc3n2C)c1,.,.,18µM*,.,.,?
Cc1ccc(/C(=N\O)c2oc3c(C)c4oc(=O)cc(C)c4cc3c2C)cc1,?,-4%,16µM*,23µM*,-29,18µM*
COc1ccc(-c2[nH]ncc2CN(C)Cc2nonc2C)c(OC)c1,-1%,14%,-5%,0%,23,-4%
Cc1cccc(C)c1NC(=O)CNC(=O)c1ccccc1,18%,2%,0%,5%,9,12%
O=C1[C@H]2[C@@H](c3ccccc3)N[C@]3(CCCN(Cc4ccco4)C3=O)[C@H]2C(=O)N1Cc1ccccc1,-7%,.,?,-1%,-21,?
